The text below walks through data of PubChem BioAssay (NCATS).

Inconclusive results are not listed. Values without a mark were called inactive. Activity calls are given as the source filed them. The call rests on the fitted dose curve; in most records, active means well fitted inhibition curve with a large enough effect; inconclusive means small, poorly fitted or top-dose-only effect; inactive means flat fitted curve, though single readings scatter.

Sequence of Lysine-specific demethylase 5B (Homo sapiens) (Q9UGL1 whole entry, looked up): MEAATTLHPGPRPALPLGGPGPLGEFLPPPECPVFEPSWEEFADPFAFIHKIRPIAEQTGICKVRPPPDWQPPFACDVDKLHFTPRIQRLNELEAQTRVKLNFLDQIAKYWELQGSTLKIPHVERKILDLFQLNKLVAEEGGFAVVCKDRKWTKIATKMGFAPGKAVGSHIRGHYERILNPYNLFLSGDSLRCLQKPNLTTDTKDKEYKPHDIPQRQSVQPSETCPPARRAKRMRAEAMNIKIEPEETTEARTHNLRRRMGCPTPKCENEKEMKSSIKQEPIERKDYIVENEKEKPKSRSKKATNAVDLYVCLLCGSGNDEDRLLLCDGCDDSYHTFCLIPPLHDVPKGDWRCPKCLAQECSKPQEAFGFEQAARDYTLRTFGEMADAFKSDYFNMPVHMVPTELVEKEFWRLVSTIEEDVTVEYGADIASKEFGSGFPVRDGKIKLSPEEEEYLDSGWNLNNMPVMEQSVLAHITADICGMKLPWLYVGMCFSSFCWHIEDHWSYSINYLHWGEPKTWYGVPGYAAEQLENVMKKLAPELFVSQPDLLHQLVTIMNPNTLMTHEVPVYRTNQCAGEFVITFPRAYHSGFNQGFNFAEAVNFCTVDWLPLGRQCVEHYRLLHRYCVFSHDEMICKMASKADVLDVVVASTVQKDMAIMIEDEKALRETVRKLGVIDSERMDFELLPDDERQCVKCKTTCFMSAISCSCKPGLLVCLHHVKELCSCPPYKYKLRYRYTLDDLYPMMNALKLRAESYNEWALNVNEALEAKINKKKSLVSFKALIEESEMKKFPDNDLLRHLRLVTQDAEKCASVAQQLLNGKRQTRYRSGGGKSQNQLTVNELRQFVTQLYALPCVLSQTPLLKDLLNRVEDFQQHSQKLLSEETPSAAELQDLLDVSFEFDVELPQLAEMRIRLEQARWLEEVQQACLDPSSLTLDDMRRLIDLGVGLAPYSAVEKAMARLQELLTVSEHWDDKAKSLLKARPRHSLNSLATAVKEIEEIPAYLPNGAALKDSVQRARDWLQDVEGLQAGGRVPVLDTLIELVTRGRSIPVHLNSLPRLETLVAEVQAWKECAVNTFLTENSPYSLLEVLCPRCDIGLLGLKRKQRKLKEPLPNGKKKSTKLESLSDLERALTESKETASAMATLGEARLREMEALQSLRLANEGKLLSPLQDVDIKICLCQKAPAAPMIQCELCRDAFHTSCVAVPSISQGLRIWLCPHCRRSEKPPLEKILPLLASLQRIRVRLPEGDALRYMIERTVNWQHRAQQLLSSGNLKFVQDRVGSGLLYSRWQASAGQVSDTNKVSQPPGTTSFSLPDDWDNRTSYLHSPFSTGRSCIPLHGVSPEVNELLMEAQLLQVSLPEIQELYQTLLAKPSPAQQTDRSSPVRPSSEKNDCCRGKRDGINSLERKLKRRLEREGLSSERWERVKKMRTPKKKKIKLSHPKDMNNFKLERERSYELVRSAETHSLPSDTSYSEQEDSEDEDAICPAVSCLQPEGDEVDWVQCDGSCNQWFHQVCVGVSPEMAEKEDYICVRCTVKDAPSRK

In the assay the target is Lysine-specific demethylase 5B (Homo sapiens) (UniProt Q9UGL1). The experiment in a line: Optimization screen for KDM5B Histone Demethylases FDH coupled qHTS against the LOPAC library (AID 1347166). Further: 0% is about no effect. As to conditions: KDM5B demethylation, FDH-coupled NADH fluorescence (FDH is formaldehyde dehydrogenase); at 57.5 µM (top of the series). An outline of the steps:
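KDM5BDeltaAP (200nM final) preincubated 10 min with compound, then 12.5uM H3K4Me3, 25uM a-ketoglutarate, ascorbate, Fe(II), NAD+ and FDH added; 50mM HEPES pH 7.5, 0.01% Tween-20. NADH fluorescence (340/450 nm) change over 30 min, room temperature.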
For orientation: qHTS replaces the single test concentration by a dilution series.
`[Li+]`: the activity, negative = inhibition is -3.55%. For `CC(=O)SC1CC2=CC(=O)CC[C@]2(C)C2CC[C@@]3(C)C(CC[C@@]34CCC(=O)O4)C12` (stereo not given in full) the value was 0.621%; for `C[N+](C)(C)CC=O`, -0.629%. Then `CN1C2CCC1CC(OC(c1ccccc1)c1ccccc1)C2` (stereo not given), with -5.47%; and `CCCCCCCCCCCCCCSCC(=O)O`, with -24.4%. For `c1ccc(CN2CCC3(CCCc4ccccc43)CC2)cc1` the value was -0.246%; for `Nc1ncnc2c1nc(Sc1ccc(Cl)cc1)n2[C@H]1OC2COP(=O)(O)O[C@@H]2C1O` (stereo not given in full), -0.0945%. Take `O=C(O)CCC/C=C\C[C@@H]1[C@@H](/C=C/[C@H](O)C2Cc3ccccc3C2)[C@@H](F)C[C@@H]1O`: the activity, negative = inhibition was -5.83%. For `COc1cc(C(O)CO)ccc1O` (stereo not given) the value was -5.15%.

For the compound `NOCC(=O)O`, the activity, negative = inhibition is -4.09%. For `CCCCOC(=O)NS(=O)(=O)c1sc(CC(C)C)cc1-c1ccc(Cn2c(CC)nc3c(C)cc(C)nc32)cc1` the value was -19.3%; for `C=C1C[C@@]23CC[C@H]4[C@@](C)(CCC[C@@]4(C)C(=O)O)[C@@H]2CC[C@]1(O)C3`, -2.05%; for `Cn1ccnc1`, -0.951%.

Regarding `O=c1onc2n1-c1cc(Br)ccc1OC2`, the activity, negative = inhibition is -6.75%. Then `CCC1(O)CC2CN(CCc3c([nH]c4ccccc34)[C@@](C(=O)OC)(c3cc4c(cc3OC)N(C)C3[C@]45CCN4CC=C[C@@](CC)([C@@H](OC(C)=O)[C@]3(O)C(=O)OC)[C@H]45)C2)C1` (stereo not given in full), with -13.4%; and `Cc1cc(Cn2cnc3c2C[C@@H](C(=O)O)N(C(=O)C(c2ccccc2)c2ccccc2)C3)ccc1N`, with 0.747%.

For the compound `NC(=O)c1ccccc1`, the activity, negative = inhibition was 0.361%. For `O=C(c1ccc2c(c1)OCCO2)N1CCCCC1` the value was -3.79%.

Regarding `NC1CCN(O)C1=O` (stereo not given), the activity, negative = inhibition is -8.73%.

For the compound `COc1cc(N)c(Cl)cc1C(=O)OCCN1CCCCC1`, the activity, negative = inhibition is -18.2%. In the case of `O=c1cc(-c2ccccc2F)[nH]c2cc3c(cc12)OCO3`, the activity, negative = inhibition is -604% (active).

As to `NC(=O)CC[C@H](N)C(=O)O`, the activity, negative = inhibition was -1.79%. Then `CC1C(=O)N(C)C(=O)c2nc[nH]c21` (stereo not given), with -5.54%; and `N[C@@H](CCCC(=O)O)C(=O)O`, with -3.82%; and `OCC1NCC(O)C(O)C1O` (stereo not given), with -3.55%.

For `CSc1nc(N)c2ncn([C@@H]3O[C@H](COP(=O)(O)OP(=O)(O)O)C(O)[C@H]3O)c2n1` (stereo not given in full), the activity, negative = inhibition is -13.8%. Then `COc1cc([C@@H]2c3cc4c(cc3[C@H](O)C3COC(=O)[C@@H]32)OCO4)cc(OC)c1OC` (stereo not given in full), with -3%; and `OC[C@H]1O[C@H](n2cnc3c(N[C@H]4CCC[C@@H]4O)ncnc32)[C@H](O)[C@@H]1O`, with -3.36%. In the case of `N=C(N)SCCN`, the activity, negative = inhibition was -12%. For `CN(CC[C@@H](Oc1ccc(C(F)(F)F)cc1)c1ccccc1)CC(=O)O` the value was -7.4%. Regarding `CCN1C(=O)C=CC1=O`, the activity, negative = inhibition is -3.85%. For `CC(=O)C(C)=O` the value was -10.5%.

In the case of `CC(=O)[C@H]1CCC2C3CC=C4C[C@@H](OS(=O)(=O)O)CC[C@]4(C)C3CC[C@@]21C` (stereo not given in full), the activity, negative = inhibition is 0.452%. For `Clc1nccc2c1ccc1ccccc12` the value was 2.06%. With `CC(N)(Cc1ccc(O)cc1)C(=O)O` (stereo not given), the activity, negative = inhibition was 1.49%.

Turning to `CC(C)(C)c1ccc(/C=C/C(=O)Nc2ccc3c(c2)OCCO3)cc1`, the activity, negative = inhibition is -12.1%.

In the case of `N[C@@H](Cc1c[nH]c2ccccc12)C(=O)O`, the activity, negative = inhibition is -20.4%. Then `COC(=O)C(N)Cc1ccc(Cl)cc1` (stereo not given), with -3.16%; and `Cc1ccc2c(c1)C(N1CCN(C)CC1)=Nc1cccnc1N2`, with -6.11%; and `N#CC(=C(\N)Sc1ccccc1N)/C(C#N)=C(/N)Sc1ccccc1N`, with -5.86%.
